Test systems include NCI-H23 lung; NCI-H226 lung; NCI-H322M lung; HOP-62 NSCLC; HOP-92 NSCLC; NCI-H522 lung; A549/ATCC NSCLC; 786-0 renal; COLO 205 colon; DU-145 prostate; K-562 leukemia; MALME-3M melanoma; MDA-MB-231 breast; SF-268 CNS; SF-295 CNS; SF-539 CNS; UACC-257 melanoma; M14 melanoma; RXF 393 renal; NCI-H460 lung.
What all share (assay): NCI-60 one-dose screen, 48 h (100 = growth as untreated, 0 = no growth, -100 = all killed)
Holding throughout (settings): 10 µM unless noted

The structures appear in SMILES notation. This is part of a sample that, as a whole, favours compounds with a hit. Of some 83,000 tested, about 20% had one in any assay.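 Treatment: one concentration, 48 hours, 96-well format. Scoring: percent growth, with anything below 10 considered active.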 Values without a mark were called inactive. Active and inactive are the calls of the source.

Take `O=C(c1ccc(Cl)cc1)N1CCCCC1`: the growth was 95.6% with NCI-H23 lung; 95.4% in the assay on NCI-H226 lung; 106% in the assay with NCI-H322M lung; 96.7% in the assay on HOP-62 NSCLC; 97.4% in the assay on HOP-92 NSCLC; 93.6% with NCI-H522 lung. Also, the growth with A549/ATCC NSCLC was 95.4%; in the assay on 786-0 renal, 102%; with COLO 205 colon, 104%; in the assay with DU-145 prostate, 115%; in the assay on K-562 leukemia, 97.2%; in the assay with MALME-3M melanoma, 109%. For the same molecule, the growth is 94.4% with MDA-MB-231 breast; 104% with SF-268 CNS; 99.2% in the assay with SF-295 CNS; 98.5% with SF-539 CNS; 94% in the assay on UACC-257 melanoma; 104% in the assay on M14 melanoma.
With `CC(C)N(CCCC#N)C(C)C`, the growth in the assay with NCI-H23 lung was 104%; in the assay on NCI-H226 lung, 114%; in the assay with NCI-H322M lung, 104%; in the assay on HOP-62 NSCLC, 98.6%; in the assay on HOP-92 NSCLC, 85.8%; with NCI-H522 lung, 108%. The growth was 93.9% with A549/ATCC NSCLC; 100% in the assay with 786-0 renal; 110% in the assay on COLO 205 colon; 107% in the assay with DU-145 prostate; 104% with K-562 leukemia; 109% in the assay with MALME-3M melanoma. The growth in the assay with MDA-MB-231 breast was 102%; in the assay with RXF 393 renal, 103%; with SF-268 CNS, 103%; in the assay with SF-295 CNS, 100%; in the assay with SF-539 CNS it was 97.9%; in the assay with UACC-257 melanoma, 89.2%. The growth in the assay with M14 melanoma is 107%.
Turning to `Cc1cc(Nc2ccc3c(c2)OCO3)c2cc3c(cc2n1)OCO3`, the growth is 46% in the assay on NCI-H23 lung; 88% in the assay on NCI-H226 lung; 57.5% in the assay with NCI-H322M lung; 17.9% in the assay with HOP-62 NSCLC; 10.4% in the assay with HOP-92 NSCLC; -21.1% (active) in the assay with NCI-H522 lung. Further, the growth is 46.3% in the assay on A549/ATCC NSCLC; 18.9% in the assay on 786-0 renal; -21.3% (active) with COLO 205 colon; 3.67% (active) with DU-145 prostate; 36.8% with K-562 leukemia; 24.4% with MALME-3M melanoma. Further, the growth is 32.3% in the assay on MDA-MB-231 breast; 6.97% (active) in the assay with RXF 393 renal; 37.9% in the assay on SF-268 CNS; -62.6% (active) in the assay with SF-295 CNS; -15.5% (active) with SF-539 CNS; 75.7% with UACC-257 melanoma.
Regarding `CCCCN(C(=O)CC)c1ccccc1`, the growth in the assay on NCI-H23 lung was 99.9%; with NCI-H226 lung, 107%; in the assay with NCI-H322M lung, 97.9%; in the assay with HOP-62 NSCLC it was 105%; with HOP-92 NSCLC, 109%; with NCI-H522 lung, 95.3%. Also, the growth was 96.5% in the assay with A549/ATCC NSCLC; 99.2% in the assay on 786-0 renal; 99.7% in the assay on COLO 205 colon; 99.7% in the assay with DU-145 prostate; 100% with MALME-3M melanoma; 105% in the assay on MDA-MB-231 breast. For the same molecule, the growth with RXF 393 renal is 115%; with SF-268 CNS it was 98.6%; in the assay on SF-295 CNS it was 99.8%; in the assay on SF-539 CNS, 100%; with UACC-257 melanoma, 95.5%; in the assay with M14 melanoma, 91.8%.
For `C=C1C(=O)C2CCC1C2` (centres undefined), the growth in the assay with NCI-H23 lung is 107%; in the assay on NCI-H226 lung, 99.8%; with NCI-H322M lung, 97.5%; in the assay on HOP-62 NSCLC, 102%; in the assay on HOP-92 NSCLC, 102%; with NCI-H522 lung, 91.8%. In addition, the growth was 98.4% with A549/ATCC NSCLC; 92.8% in the assay on 786-0 renal; 112% in the assay with COLO 205 colon; 98.4% in the assay on DU-145 prostate; 92.6% in the assay with K-562 leukemia; 93.6% with MALME-3M melanoma. The growth in the assay on MDA-MB-231 breast was 103%; with RXF 393 renal, 112%; with SF-268 CNS, 88.9%; in the assay on SF-295 CNS, 102%; in the assay on SF-539 CNS it was 105%; in the assay with UACC-257 melanoma, 105%. Moreover, the growth with M14 melanoma is 96.5%.
For the molecule `COc1ccc(Br)c2c1C(=O)CC2`, the growth in the assay with NCI-H23 lung was 109%; with NCI-H226 lung it was 100%; in the assay on NCI-H322M lung it was 159%; in the assay on HOP-62 NSCLC, 116%; in the assay with HOP-92 NSCLC it was 94.5%; in the assay with NCI-H522 lung, 43.1%. For the same molecule, the growth is 122% in the assay with A549/ATCC NSCLC; 113% in the assay on 786-0 renal; 114% in the assay with COLO 205 colon; 127% with DU-145 prostate; 113% in the assay on MALME-3M melanoma; 106% with MDA-MB-231 breast. Also, the growth in the assay on SF-268 CNS was 91.3%; with SF-295 CNS it was 111%; in the assay on SF-539 CNS it was 106%; in the assay with UACC-257 melanoma, 119%; in the assay on M14 melanoma, 110%.
On to `N#CCCN1C(=O)CCC1C(=O)O` (centres undefined), for which the growth in the assay on NCI-H23 lung was 109%; with NCI-H226 lung it was 113%; in the assay on NCI-H322M lung, 112%; in the assay on HOP-62 NSCLC, 119%; with HOP-92 NSCLC, 109%; in the assay with NCI-H522 lung, 85%. For the same molecule, the growth in the assay with A549/ATCC NSCLC is 103%; in the assay with 786-0 renal, 107%; in the assay on COLO 205 colon, 115%; with DU-145 prostate, 114%; in the assay with K-562 leukemia it was 96.8%; in the assay with MALME-3M melanoma it was 114%. Also, the growth in the assay with MDA-MB-231 breast is 129%; in the assay with RXF 393 renal, 115%; with SF-268 CNS, 97.3%; in the assay with SF-295 CNS, 101%; in the assay on SF-539 CNS, 104%; in the assay on UACC-257 melanoma it was 93.4%. The growth with M14 melanoma is 104%.
Regarding `Nc1nc(Cl)cc(Cl)n1`, the growth with NCI-H23 lung was 95.9%; with NCI-H226 lung, 101%; with NCI-H322M lung it was 99%; with HOP-62 NSCLC it was 85.2%; in the assay with HOP-92 NSCLC it was 113%; in the assay with A549/ATCC NSCLC, 81%. Moreover, the growth in the assay with 786-0 renal is 103%; in the assay on COLO 205 colon, 96.8%; in the assay on DU-145 prostate, 108%; in the assay with K-562 leukemia it was 92.3%; in the assay on MALME-3M melanoma, 90.8%; in the assay with MDA-MB-231 breast it was 114%. For the same molecule, the growth is 102% with RXF 393 renal; 100% in the assay with SF-268 CNS; 106% with SF-295 CNS; 107% in the assay with SF-539 CNS; 85.5% in the assay with UACC-257 melanoma.
In the case of `C/C(Cc1ccccc1)=N\O`, the growth was 109% with NCI-H23 lung; 112% with NCI-H226 lung; 118% in the assay on HOP-62 NSCLC; 107% in the assay with NCI-H460 lung; 84% with HOP-92 NSCLC; 106% with NCI-H522 lung. Besides, the growth was 103% with A549/ATCC NSCLC; 102% with 786-0 renal; 116% in the assay with COLO 205 colon; 109% with DU-145 prostate; 88.6% in the assay with K-562 leukemia; 110% in the assay with MALME-3M melanoma. Also, the growth in the assay with MDA-MB-231 breast was 113%; in the assay with RXF 393 renal it was 112%; in the assay on SF-268 CNS, 101%; in the assay on SF-295 CNS, 117%; in the assay on SF-539 CNS it was 108%; in the assay on UACC-257 melanoma, 107%. Also, the growth in the assay with M14 melanoma is 105%.

(Values after PubChem BioAssay (NCI).)
